RecA splice inh – blocks M. tuberculosis RecA intein splicing. cell-free RecA intein splicing, fluorescence. actives 0.75% (n = 290,000). inhibition, % (no concentration beside the values). P9WHJ3; in the data active = inhibition above about 30%;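 also: 0% = vehicle wells and 100% = reference inhibitor control wells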
GDH-TPI counter-1 – inhibits GDH-TPI coupling enzymes, artifact for Mtb FBA screen; GDH-TPI coupled enzyme counterscreen, NADH absorbance; inhibition, % at 4.8 µM; actives 1.2% (n = 360,000); AID 588335; in the data active = inhibition above about 30%;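 also: 0% = DMSO wells and 100% = wells lacking the enzyme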
Mtb FBA inh – inhibitors of M. tuberculosis fructose-bisphosphate aldolase; inhibition, % at 1 µM; P9WQA3; actives 2.3% (n = 360,000); AID 588726; purified M. tuberculosis FBA, fluorescence read-out; in the data active = inhibition above about 27%;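 also: 0% = vehicle and 100% = reference inhibitor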
Target sequence (P9WQA3 whole entry, looked up): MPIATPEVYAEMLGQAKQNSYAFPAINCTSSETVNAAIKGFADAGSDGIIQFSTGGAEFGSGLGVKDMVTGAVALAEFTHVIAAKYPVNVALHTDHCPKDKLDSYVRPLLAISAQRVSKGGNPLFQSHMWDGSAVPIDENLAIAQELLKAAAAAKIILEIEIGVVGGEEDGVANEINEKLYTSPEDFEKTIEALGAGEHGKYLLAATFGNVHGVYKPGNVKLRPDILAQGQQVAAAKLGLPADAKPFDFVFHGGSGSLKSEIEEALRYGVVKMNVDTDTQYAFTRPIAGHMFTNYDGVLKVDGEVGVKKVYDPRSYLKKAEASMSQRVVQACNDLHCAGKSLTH
Mtb bLac sens – beta-lactam sensitization of Mtb H37Rv; M. tuberculosis H37Rv growth with meropenem, percent inhibition; inhibition, % at 25 µM; actives 0.27% (n = 330,000);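 also: growth measured after seven days incubation then overnight dye step; 0% = bacteria only wells and 100% = bacteria with antibiotic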
Rv3671c inh – inhibits the M. tuberculosis serine protease Rv3671c | P9WHR9 | inhibition, % at 5.96 µM | actives 0.048% (n = 320,000) | AID 2606; in the data active = inhibition above about 38%;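 also: extracellular domain of Rv3671c used as enzyme; 0% = enzyme with DMSO and 100% = no enzyme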
UGM FP inh – blocks M. tuberculosis UGM enzyme; P9WIQ1; purified UGM, fluorescence polarization probe displacement; inhibition, % at 10 µM; actives 0.06% (n = 320,000); AID 504406; in the data active = inhibition above about 10%, passing the limit was not always enough
Mtb FBA inh conf – confirmation of M. tuberculosis fructose-bisphosphate aldolase inhibitors | shares compounds with Mtb FBA inh | purified M. tuberculosis FBA, fluorescence read-out | inhibition, % at 1 µM | actives 78% (n = 5,600) | AID 651616; in the data active = inhibition above about 27%;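 also: 0% = vehicle wells and 100% = reference inhibitor wells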
GDH-TPI counter-2 – counter-screen for M. tuberculosis FBA inhibitors: GDH-TPI coupled enzyme inhibition | shares compounds with Mtb FBA inh | GDH-TPI coupled enzyme counterscreen, fluorescence | inhibition, % at 1 µM | actives 81% (n = 5,600); in the data active = inhibition above about 10%
GDH-TPI dose – counter-screen for M. tuberculosis FBA inhibitors: GDH-TPI dose response | shares compounds with Mtb FBA inh | GDH-TPI coupled enzyme assay, fluorescence, artifact counterscreen | IC50, µM | actives 79% (n = 170)
Numbers without * were called inactive; / = no result shown; + = active, no number. Rows were chosen to be rich in hits. Some 4% of all compounds tested hit in one or more screens of this group. Unless noted, no rule for the calls is given here.

SMILES	RecA splice inh	GDH-TPI counter-1	Mtb FBA inh	Mtb bLac sens	Rv3671c inh	UGM FP inh	Mtb FBA inh conf	GDH-TPI counter-2	others
COc1ccc2oc(C(=O)OCC(=O)NCc3ccccc3OC)c(C)c2c1	-1	4	18	1	-11	-1	/	/
CCN(CC)CCCNC(=O)c1cc2c(=O)n(CC)c3ccccc3c2s1	-1	9	72*	-2	-3	5	+	+
CCOc1c2ccc(C(=O)NCc3cc(C(F)(F)F)cc(C(F)(F)F)c3)cc2nn1CCOC	0	5	43*	14	-1	0	105*	64*
COc1ccc(CCNc2oc(-c3ccc(C)cc3)nc2C#N)cc1OC	1	8	51*	3	4	-3	70*	62*
CC(NCC(=O)Nc1ccccc1C(=O)NC1CC1)c1ccco1 (stereo unspecified)	/	1	4	/	/	/	/	/
COc1cccc(NC(=S)NC2CC(C)CC(C)(C)C2)c1 (stereo unspecified)	/	9	4	/	/	/	/	/
COc1ccc2oc(C(=O)OCC(=O)N(C)C3CCS(=O)(=O)C3)c(C)c2c1 (stereo unspecified)	-1	9	45*	-12	0	1	73*	53*
N#C/C(=C\c1cccc([N+](=O)[O-])c1)C(=O)NCc1cccnc1	4	2	-2	3	4	/	/	/
CCC(C)n1c(/C=C/c2ccccc2)nc2ccccc21 (stereo unspecified)	0	17	33*	86	-1	1	53*	32*
Cc1ccc2nc(-c3ccc(S(=O)(=O)N4CCCCC4)cc3)cn2c1	1	0	53*	4	11	0	45*	39*
COc1ccc(Cc2nnc(SCC(=O)Nc3cc(Cl)ccc3C)[nH]c2=O)cc1	-3	9	-3	-9	3	2	/	/
CCN(CC)Cc1c(O)c(Cl)cc2c(C)c(C)c(=O)oc12	-182	25	/	9	-5	-3	/	/
CCCCC[n+]1cccc2c3ccccc3ccc21	-1	9	100*	9	-2	0	85*	61*
CCOC(=O)[C@H]1[C@H]2COc3ccc(Br)cc3[C@H]2N2C(=O)CN(Cc3ccc(Cl)cc3)C(=O)[C@@]12C	/	6	3	/	/	/	/	/
Cc1ccc(SCC(=O)OCC(=O)N(CCC#N)c2ccccc2)cc1	/	-6	0	1	-5	-1	/	/
Cc1cc(NC(=O)c2cc(-c3ccc(C)c(C)c3)nc3ccccc23)no1	6	4	22	5	-25	0	/	/
COc1ccc(OC)c(/C=C/C(=O)NCCc2nc3ccccc3[nH]2)c1	/	16	50*	1	-2	1	83*	53*
O=C(Nc1ccc(-c2nc3cccnc3s2)cc1)c1ccco1	-2	28	29*	7	-40	-1	10	-2	GDH-TPI dose=3.1*
CCn1c(=O)c2cc(C(=O)NCCN(C)C)sc2c2ccccc21	1	16	62*	-1	1	2	105*	89*
O=C(c1ccc2c3c(cccc13)CC2)C1CCCN(CC2CC2)C1 (stereo unspecified)	-16	8	33*	-6	3	0	6	-2
CC1CCN(S(=O)(=O)c2cn(CC(=O)Nc3cccc(C#N)c3)cn2)CC1	-2	17	39*	3	3	1	80*	65*
N#Cc1cc2c(ccc3ccccc32)oc1=O	-85	1	73*	96	-3	-1	168*	141*
N#C/C(=C\c1c(N2CCCCC2)nc2ccccn2c1=O)C(=O)NCc1ccco1	-2	18	-1	3	-13	-1	/	/
CSc1ncccc1C(=O)Nc1ccc(OC(F)(F)F)cc1	1	1	44*	65	1	-1	33*	34*
CC1CCCN(C(=O)C2CCN(S(=O)(=O)c3ccccc3)CC2)C1 (stereo unspecified)	/	2	0	-11	-4	6	/	/
SMILES	RecA splice inh	GDH-TPI counter-1	Mtb FBA inh	Mtb bLac sens	Rv3671c inh	UGM FP inh	Mtb FBA inh conf	GDH-TPI counter-2	others
COc1ccc2oc(C(=O)OCC(=O)N(C)C3CCCCC3)c(C)c2c1	-1	6	38*	7	5	1	2	-6
COc1cc(C#Cc2c(-c3cncn3C)n(C)c3ccc(-c4ccc(OC)c(OC)c4)cc23)cc(OC)c1	/	4	24	100	-8	1	/	/
CCCCN1C=C(C(=O)OC)C(c2ccccc2C(F)(F)F)C(C(=O)OC)=C1	-35	3	14	-5	7	-3	/	/
O=C(NCc1cccnc1)c1ccc(-c2cc3ccccc3oc2=O)cc1	0	16	54*	1	2	0	3	1
CC(=O)Nn1cc2c(c1-c1ccccc1)c(=O)n(C)c(=O)n2C	1	-11	4	1	3	-2	/	/
O=c1[nH]c(=O)n(C(c2ccccc2)(c2ccccc2)c2ccccc2)cc1N(CCO)CCO	/	3	-1	/	/	/	/	/
COC1OC(CO)C(O)C(O)C1O (stereo unspecified)	-1	2	33*	1	6	0	55*	45*
CCOC(=O)c1[nH]c2ccc(OC)cc2c1NC(=O)CCN1CCc2ccccc2C1	3	7	40*	-4	5	-1	87*	83*
COc1ccc2oc(C(=O)NC3CCCCC3)c(C)c2c1	-5	7	28*	0	-2	-3	41*	27*
COc1ccc(-c2csc(C(C)(O)c3ccc(F)c(F)c3)n2)cn1 (stereo unspecified)	/	-8	-1	/	/	/	/	/
COc1ccc2nc(NCCNC(=S)NCCCN3CCOCC3)c(C#N)cc2c1	-229	-2	8	-10	4	-1	/	/
O=C(O)c1cc(-c2c[nH]c3ccccc23)nc2cc3ccccc3cc12	-8	17	55*	25	5	1	75*	75*
CC(=O)c1cccc(N(CC(=O)NC2CCCCC2)C(=O)Cn2nnc(-c3ccccc3)n2)c1	3	3	1	-9	-3	-7	/	/
CCCc1cc(=O)oc2cc(C)cc(OC(C)C(=O)NCc3ccncc3)c12 (stereo unspecified)	1	5	58*	9	-7	0	+	+
O=S1(=O)CCN2C=C(Br)C=C(Br)C2=N1	0	30	29*	-13	0	2	133*	105*
C[n+]1c(-c2ccccc2)cc(-c2ccc(Cl)cc2)cc1-c1ccccc1	8	-5	71*	-1	-12	0	79*	69*

High-throughput results (PubChem BioAssay)
